High-throughput results deposited in PubChem by Broad Institute.
HIV Env fusion: blocks HIV Env-driven cell-cell fusion | HeLa-JRFL Env/CEM21 cell fusion, luciferase | inhibition, % at 12.3 µM | 360,000 compounds, 1.1% hits | AID 651610;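 active means mean replicate inhibition score of at least 50 and every replicate individually at or above 50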;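 further: 0% = plate neutral controls and 100% = maraviroc near 300 nM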
Shn3 inh set2: Schnurri-3 reporter inhibition in Clone20 osteoblasts | Clone20 osteoblast Shn3 3'UTR firefly luciferase, 24 h | inhibition, % at 12.5 µM | 360,000 compounds, 0.52% hits | AID 588674;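 active means mean inhibition of at least 75% with every replicate also reaching 75%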;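 further: 0% = median of neutral control wells and 100% = pilot-screen positive control compound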
PAX8 reporter: inhibitors of PAX8 transcriptional activity in RMG-I cells. RMG-I TPO-luciferase reporter, SteadyGlo, 24 h. inhibition, % at 12.6 µM. 360,000 compounds, 1.2% hits. AID 652154;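 active means mean replicate inhibition at least 60% with every replicate also reaching 60%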;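 further: luciferase light reporting Pax8 driven TPO promoter activity; plate controls were median of neutral control wells for no effect and mitoxantrone controls for full effect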
EBV LMP1 NFkB: reduces LMP1-driven NF-kappaB luciferase signal; LMP1-induced NF-kappaB luciferase reporter cells, luminescence; inhibition, % at 12.5 µM; 350,000 compounds, 0.69% hits; AID 504558; in the data active means inhibition above about 41%;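 further: 0% = neutral control wells and 100% = reference inhibitor control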
NSD2 inh: NSD2 (human) methyltransferase inhibition; AID 743445; O96028; NSD2 peptide methylation, AlphaScreen, 120 min; inhibition, % at 12.5 µM; 310,000 compounds, 0.54% hits; in the data active means inhibition above about 50%
Glyco luc inh: N-linked glycosylation inhibition; D54 ERlucT glycosylation luciferase reporter, 24 h; percent of 100 nM tunicamycin response; reporter increase, % at 12.5 µM; 360,000 compounds, 0.23% hits;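 active means mean luciferase reporter signal, scaled so untreated is 0 and the glycosylation-blocking control 100, at or above a set limit in every replicate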;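 further: luciferase carries N-glycosylation sites so blocking glycosylation raises the light; 0% = median of neutral control wells and 100% = median of 100 nM tunicamycin wells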
* marks the source's active call; other numbers are inactive results; / = no result shown; [ ] = remark or other dose. In the library only some 2.8% were active in any assay of this set; here they are far more common.

SMILES | HIV Env fusion | Shn3 inh set2 | PAX8 reporter | EBV LMP1 NFkB | NSD2 inh | Glyco luc inh
Cc1noc(C)c1S(=O)(=O)N(C)C[C@@H]1OCCCC[C@H](C)Oc2ccc(NC(=O)Nc3ccc(C(F)(F)F)cc3)cc2C(=O)N([C@H](C)CO)C[C@H]1C | 69.9*[16.7 µM] | / | / | / | / | /
Cc1ccc(S(=O)(=O)Nc2ccc3c(c2)C(=O)N([C@H](C)CO)C[C@@H](C)[C@H](CN(C)Cc2ccncc2)OCCCC[C@@H](C)O3)cc1 | -18.9[16.7 µM] | / | 1.1 | / | / | /
CNC[C@@H]1Oc2cc(-c3ccccc3F)ccc2S(=O)(=O)N([C@@H](C)CO)C[C@@H]1C | -15.3[16.7 µM] | / | -5.4 | / | / | /
N#CCCNC(=O)Cn1c(COc2ccc(Cl)cc2)nc2ccccc21 | / | -1.4 | 69.7* | -5.8 | -0.9 | 0.0
C[C@H]1CN([C@@H](C)CO)C(=O)c2cc(NS(C)(=O)=O)ccc2O[C@@H]1CN(C)CC1CCCCC1 | -7.8[16.7 µM] | / | -6.0 | / | / | /
Cc1cc(Nc2ccc(Cl)cc2)nc(NCc2ccccc2)n1 | 71.0* | 76.6 | 8.6 | 6.6 | 0.9 | -6.4
Cc1cccc(N2CCN(C(=O)CCCSc3nc4ccccc4[nH]3)CC2)c1C | 73.5* | 34.1 | / | 6.3 | 0.8 | -5.1
COc1ccc(O)c(/C=N/c2nc3ccccc3n2C)c1 | 1.6 | 8.9 | -6.0 | 89.9* | -1.4 | 0.2
C[C@@H]1CN([C@H](C)CO)C(=O)c2cccc(NS(=O)(=O)c3ccc(Cl)cc3)c2O[C@@H]1CN(C)CC1CCCCC1 | -4.3[16.7 µM] | / | 1.2 | / | / | /
COCC(=O)N(C)C[C@@H]1Oc2ncc(C#Cc3ccc(OC)cc3)cc2C(=O)N([C@H](C)CO)C[C@H]1C | 9.6[16.7 µM] | / | / | / | / | /
COCc1cc(C)nc(OCC(=O)N/N=C/c2ccc(-c3cc([N+](=O)[O-])ccc3C)o2)c1C#N | 64.0* | 11.8 | -4.9 | 7.6 | -9.0 | -0.2
Cc1cc(Cl)c(S(=O)(=O)N2CCSCC2)cc1OCC(=O)NC1CCCCC1 | 93.2* | 87.7* | / | 23.6 | -5.9 | -7.2
COc1ccc(S(=O)(=O)Nc2ccc3c(c2)C(=O)N([C@H](C)CO)C[C@H](C)[C@@H](CN(C)S(=O)(=O)c2ccc(C)cc2)OCCCC[C@H](C)O3)cc1 | 6.9[16.7 µM] | / | 77.6* | / | / | /
O=C1C=CC(=O)N1CCCCCCN1C(=O)C=CC1=O | -14.6 | / | 109.5* | / | -0.2 | /
CCOc1ccc(CN(C)C(=O)CCc2ccc(S(=O)(=O)N3CCCCCC3)cc2)cc1 | 64.7* | 20.2 | 36.8 | 14.6 | -2.2 | -5.0
CCC(=O)OCCNc1cc(SCCC(=O)OC)c2nonc2c1[N+](=O)[O-] | 14.4 | 18.7 | -2.9 | 3.3 | 2.2 | 13.3
C[C@@H]1CN([C@@H](C)CO)C(=O)Cc2cc(NC(=O)CCC(F)(F)F)ccc2O[C@@H]1CN(C)CC1CC1 | -21.8[16.7 µM] | / | -17.7 | / | / | /
CCOC(=O)N1CCC(n2c(SCC(=O)N3CCCC3)nc3ccccc3c2=O)CC1 | 0.7 | 5.8 | 3.0 | 17.1 | 0.0 | -3.2
O=Cc1c(Cl)nc2ccccn12 | -6.9 | -11.5 | 4.6 | -5.1 | -1.6 | -3.5
COc1ccc(COCC23N=C4SCCCN4[C@H](c4ccccc4O2)[C@H]3CO)cc1 | -24.1[16.7 µM] | / | -7.4 | / | / | /
O=[N+]([O-])c1c(Nc2ccccn2)cc(Cl)c2nonc12 | -319.0 | 95.2* | 27.0 | 54.3* | 3.5 | -17.0
COc1ccc(C(=O)C/C(=C\C(=O)c2ccc(C)cc2)c2ccccc2)cc1 | 102.6* | 69.5 | / | 11.5 | -3.6 | -5.6
C[C@@H]1CN([C@@H](C)CO)C(=O)Cc2cc(NC(=O)C3CC3)ccc2O[C@@H]1CN(C)CC1CC1 | 2.2[16.7 µM] | / | -0.9 | / | / | /
COc1ccc(NC(=O)Nc2ccc3c(c2)C(=O)N([C@@H](C)CO)C[C@H](C)[C@@H](CN(C)C(=O)Cc2ccccc2)OCCCC[C@@H](C)O3)cc1 | -4.4[16.7 µM] | / | 29.7 | / | / | /
C[C@H](CO)N1C[C@H](C)[C@H](CN(C)C(=O)Nc2ccc3c(c2)OCO3)Oc2cc(C3=CCCC3)ccc2S1(=O)=O | -23.5[16.7 µM] | / | 0.9 | / | / | /
CCc1n[nH]c(=S)n1/N=C/C(C)=C\c1ccccc1 | 56.2* | -17.8 | -8.8 | -4.0 | 4.1 | -0.7
